According to PubChem BioAssay:
Entries with a potency or affinity are not part of this list. The source made the active and inactive calls. No cut-off is given here; in the data, nearly all actives have IC50 up to about 0.91 µM.

Each molecule was assayed against Calcium-dependent protein kinase 4 (Plasmodium falciparum (isolate 3D7)) (UniProt Q8IBS5) (assay: PfCDPK4 kinase inhibitors, biochemical, TCAMS library (AID 1159588)). Details: recombinant PfCDPK4, Kinase-Glo ATP depletion luminescence.
Calcium-dependent protein kinase 4 (Plasmodium falciparum (isolate 3D7)), sequence (Q8IBS5 whole entry, looked up): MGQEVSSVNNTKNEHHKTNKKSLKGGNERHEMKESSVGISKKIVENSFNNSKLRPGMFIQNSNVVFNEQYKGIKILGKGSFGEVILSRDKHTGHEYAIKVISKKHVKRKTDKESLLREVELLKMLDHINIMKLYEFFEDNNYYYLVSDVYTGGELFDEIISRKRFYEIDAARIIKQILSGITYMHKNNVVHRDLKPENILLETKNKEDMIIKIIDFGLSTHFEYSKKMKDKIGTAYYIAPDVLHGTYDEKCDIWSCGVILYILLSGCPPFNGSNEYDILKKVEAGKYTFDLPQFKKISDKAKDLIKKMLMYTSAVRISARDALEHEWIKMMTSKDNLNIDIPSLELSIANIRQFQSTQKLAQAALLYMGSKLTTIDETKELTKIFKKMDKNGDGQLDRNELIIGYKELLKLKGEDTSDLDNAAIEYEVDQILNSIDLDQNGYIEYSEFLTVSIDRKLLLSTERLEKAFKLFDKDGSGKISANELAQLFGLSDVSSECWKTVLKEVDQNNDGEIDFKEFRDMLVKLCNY

outcome, inactive:
c1cc(CN2CCCCC2)cc(-c2csc(-c3nc4ccccc4[nH]3)c2)c1
CC(=NNC(=S)NCCc1ccccc1)c1ccccn1
CN1CCCC(CN2CCN(Cc3cccc(-c4ccc(-c5nc6ccccc6[nH]5)s4)c3)CC2)C1 (stereo not given)
CN1CCN(c2ccc3nc(-c4ccc5nc(-c6ccc(O)cc6)[nH]c5c4)[nH]c3c2)CC1
CCOc1ccc2c(NN=Cc3ccccc3OC)cc(C)nc2c1
CO/C(=C\C=C\c1cc2cc(Cl)c(Cl)cc2[nH]1)C(=O)Nc1ccc(NCCN(C)C)nc1
CCN(CC)CCN(Cc1ccc(-c2ccc(C(F)(F)F)cc2)cc1)C(=O)Cn1c(CCc2cc(F)ccc2F)nc(=O)c2ccccc21
Nc1ncc(-c2ccccc2)cc1-c1cccc2ncccc12
Cc1nc(-c2cccc(Nc3nccc(NCC(O)c4cccc(F)c4)n3)c2)cs1 (stereo not given)
Cc1cnc(Nc2ccccc2)nc1NCCC(=O)Nc1ccccc1
Cc1cccc2[nH]c(-c3cccc(-c4cccc(NC(=O)C(C)CN5CCN(C)CC5)c4)c3)nc12 (stereo not given)
O=C(Nc1ccc(NC2=NCCN2)cc1)c1ccc(C(=O)Nc2ccc(NC3=NCCN3)cc2)cc1
Cc1onc(-c2ccccc2)c1-c1nc(NCc2ccccc2Cl)no1
O=C(NCc1ccccc1)c1nn(CCCN2CCC(N3CCCC3)CC2)cc1-c1ccc(Cl)c(Cl)c1
O=C(Cc1cccc(Cl)c1)N1CCc2cc3nccc(N4CCN5CCC[C@H]5C4)c3cc21
